Laboratory results taken from PubChem BioAssay (NCI).
Compounds without any hit were thinned out: in the full panel of roughly 83,000, 20% have a hit.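 Negative percent growth values reflect cell death: -40 means 40% of the cells present at the start died, and -100 means all died.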 Unmarked numbers belong to inactive results. The source made the active and inactive calls. How the source made its calls: active means growth percent below 10; inactive means the rest.

Tested on: NCI-H460 lung
Experiment: NCI-60 one-dose screen, 48 h (100 = growth as untreated, 0 = no growth, -100 = all killed)
Settings: 10 µM unless noted

Q: How did the growth turn out when CC(=O)Oc1ccc(CCN2C(=O)CSC2=S)cc1 was run?
A: 101%

Q: How did the growth turn out when COc1cc(/C=N/n2cnc3oc(-c4ccccc4)cc3c2=N)cc(CN2CCOCC2)c1O was run?
A: 89.8%

Q: Which growth does the source give for CCOC(=O)/C=c1\sc2n(c1=O)C1C(NN=2)N(CC)C(=O)N1CC (stereo not drawn) here?
A: 37.8%

Q: CN(C)c1ccc(/C=N/Nc2nc(N/N=C/c3ccc(N(C)C)cc3)nc(N3CCOCC3)n2)cc1 was tested. Which growth did it give?
A: 16.7%

Q: How did the growth turn out when COc1cc2oc(-c3cccc(NC(=O)c4cc(NC(=O)[C@H](C)NC(=O)OC(C)(C)C)ccc4C)c3)cc(=O)c2c(OC)c1OC was run?
A: 61.5%

Q: How did the growth turn out when CN1CCN(Cc2ccc(NC(=O)c3cncc(C#Cc4cnc5ccc(NC6CCOCC6)nn45)c3)cc2C(F)(F)F)CC1 was run?
A: -81.4% (active)

Q: Which growth does the source give for O=C(Nc1ccc(Cl)cc1)Nc1nc2ccc([N+](=O)[O-])cc2s1 here?
A: -9.27% (active)

Q: Which growth does the source give for CCCCCCNC(=O)Oc1ccc(/C(=C(/C)c2ccc(OC)cc2)c2ccc(OCCN3CCCC3)cc2)cc1 here?
A: 55.3%

Q: How did the growth turn out when O=c1c2ccccc2nc(COc2ccccc2)n1/N=C/C=C/c1ccccc1 was run?
A: 99.1%

Q: With CCCCCc1ccc(S(=O)(=O)N(C(C)=O)c2cccc(-c3csc(N(CCN4CCN(C)CC4)C(C)=O)n3)c2)cc1 as the compound, how does the growth read?
A: -21.4% (active)

Q: For O=C(NNc1nc2cc(F)c(F)cc2n2cccc12)c1ccncn1, which growth is on record?
A: 9.5% (active)

Q: With O=C(CCCCCCN1CC(=O)N2[C@@H](c3cccc(Cl)c3)c3[nH]c4ccccc4c3C[C@H]2C1=O)NO as the compound, how does the growth read?
A: 43.1%

Q: For O=C(/C=C/c1cn(-c2ccccc2)nc1-c1ccc(Cl)cc1)c1cc2ccccc2oc1=O, which growth is on record?
A: 54.6%
